Where “and” joins values, the source holds several entries; their conditions need not be identical. Equal values may be shown once. Records with an inconclusive call do not appear. Calls of active or inactive are those of the source. Unless noted, calls follow the shape of the dose curve; as a rule, active = well fitted curve in the direction sought with a large enough effect; inconclusive = small, poorly fitted or top-dose-only effect, or another doubt; inactive = no such curve, though single readings can be large; an effect the other way counts as inactive or inconclusive.
How the values were obtained:
[1] = qHTS for Inhibitors of the vitamin D receptor (VDR): Hit Validation using a Texas Red Assay (AID 602201); also: potency is read from the fitted curve at half-maximal effect
Procedure, shortened: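 After a 2-hour room-temperature incubation, polarization of Texas-Red emission was read (Ex 595 nm/Em 615 nm). Final mix contained 7 nM Texas Red, 1.5 uM VDR-LBD and LG19078.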

[2] = target: Vitamin D3 receptor (Homo sapiens) (UniProt P11473); assay: qHTS assay for small molecule agonists of vitamin D receptor signaling (AID 588543; calls by dose curve;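 also: 0% = DMSO basal and 100% = reference agonist control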)
Sequence of Vitamin D3 receptor (Homo sapiens) (P11473 whole entry, looked up): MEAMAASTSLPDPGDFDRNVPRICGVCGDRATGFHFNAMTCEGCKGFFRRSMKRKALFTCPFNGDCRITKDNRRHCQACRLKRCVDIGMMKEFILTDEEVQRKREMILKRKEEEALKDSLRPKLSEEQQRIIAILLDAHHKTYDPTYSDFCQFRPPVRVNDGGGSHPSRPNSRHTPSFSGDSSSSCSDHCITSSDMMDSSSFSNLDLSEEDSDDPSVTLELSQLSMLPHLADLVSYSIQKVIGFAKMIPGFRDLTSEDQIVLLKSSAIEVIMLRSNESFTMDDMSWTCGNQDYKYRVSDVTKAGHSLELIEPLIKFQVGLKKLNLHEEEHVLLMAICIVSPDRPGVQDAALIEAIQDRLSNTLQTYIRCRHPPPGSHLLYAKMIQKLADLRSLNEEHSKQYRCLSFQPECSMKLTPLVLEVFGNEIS
Procedure, shortened: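 β-lactamase reporter, VDR-UAS-bla HEK293T, agonist mode. Cells plated 5 h at 37 °C, compound titration 16 h at 37 °C, CCF4 dye 2 h RT, ratio 460/530 nm. Hill fit → EC50, efficacy vs 50 nM 1α,25-(OH)2D3.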

[3] = target: Peroxisome proliferator-activated receptor alpha (Homo sapiens) (UniProt Q07869); assay: qHTS assay for small molecule agonists of the peroxisome proliferator-activated receptor alpha (PPARalpha) signaling pathway (AID 651778); conditions: PathHunter PPARalpha complementation, chemiluminescence, 6 h; max response: stronger effect = higher value; also: % of control where 0% means no effect
Sequence of Peroxisome proliferator-activated receptor alpha (Homo sapiens) (Q07869 whole entry, looked up): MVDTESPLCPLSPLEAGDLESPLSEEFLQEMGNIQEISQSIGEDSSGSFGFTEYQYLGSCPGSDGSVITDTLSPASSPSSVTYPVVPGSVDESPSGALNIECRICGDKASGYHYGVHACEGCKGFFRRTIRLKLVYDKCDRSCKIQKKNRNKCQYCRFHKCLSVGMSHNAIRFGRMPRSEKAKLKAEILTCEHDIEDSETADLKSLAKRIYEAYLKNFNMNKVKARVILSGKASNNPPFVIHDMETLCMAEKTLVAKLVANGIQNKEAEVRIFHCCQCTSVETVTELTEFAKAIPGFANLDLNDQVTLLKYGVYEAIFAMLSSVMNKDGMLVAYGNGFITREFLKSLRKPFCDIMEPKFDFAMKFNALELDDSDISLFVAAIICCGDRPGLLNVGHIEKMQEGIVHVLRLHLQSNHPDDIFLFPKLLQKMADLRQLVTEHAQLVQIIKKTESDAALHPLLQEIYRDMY
Procedure, shortened: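 Chemiluminescence from complemented enzyme reported PPARalpha activation in cells after 6 hr of compound treatment at 37 C. The detection reagent was incubated for 60 min at room temperature, and compounds were scored as agonists.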

[4] = qHTS assay for small molecule antagonists of peroxisome proliferator-activated receptor delta signaling (AID 588535; active = well fitted inhibition curve with a large enough effect in the signal ratio, with a control signal flat, not every such curve was filed as active; the % refers to the signal ratio;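 as to max response: cells co-treated with a PPAR-delta agonist as stimulator during compound exposure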); conditions: HEK293T PPARd-UAS-bla, beta-lactamase FRET ratio, 18 h; 460 nm channel
Procedure, shortened: (§1)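 Cell-based beta-lactamase assay in antagonist mode: 4000 HEK293T PPAR-delta-UAS-bla cells per well, 5 hr preincubation then 18 hr compound incubation at 37 C. IC50 obtained by Hill equation fitting.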

[5] = target: Peroxisome proliferator-activated receptor delta (Homo sapiens) (UniProt Q03181); assay: as above
Sequence of Peroxisome proliferator-activated receptor delta (Homo sapiens) (Q03181 whole entry, looked up): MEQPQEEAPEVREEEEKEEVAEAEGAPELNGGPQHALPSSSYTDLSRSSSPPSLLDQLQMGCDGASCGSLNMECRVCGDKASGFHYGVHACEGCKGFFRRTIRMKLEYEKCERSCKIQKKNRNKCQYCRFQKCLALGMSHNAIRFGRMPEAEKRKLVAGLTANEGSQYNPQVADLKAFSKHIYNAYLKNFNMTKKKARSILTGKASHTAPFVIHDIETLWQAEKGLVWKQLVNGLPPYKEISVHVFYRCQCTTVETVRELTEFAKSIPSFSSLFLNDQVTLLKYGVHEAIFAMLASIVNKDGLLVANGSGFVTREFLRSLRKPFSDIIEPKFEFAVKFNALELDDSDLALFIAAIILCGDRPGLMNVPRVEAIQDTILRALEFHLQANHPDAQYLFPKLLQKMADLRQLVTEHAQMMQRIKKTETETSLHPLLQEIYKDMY
Procedure, shortened: as §1

[6] = target: Vitamin D3 receptor (Homo sapiens) (UniProt P11473); assay: qHTS assay for small molecule antagonists of vitamin D receptor signaling (AID 588541; calls by dose curve;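 also: receptor activated by calcitriol during compound treatment; series mostly up to about 77 µM; % is scaled to controls: 0 for no effect and ±100 for the full control effect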)
Procedure, shortened: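 Antagonist-mode beta-lactamase reporter assay: HEK293T VDR-UAS-bla cells were exposed to titrated compound alongside 1-alpha,25-dihydroxyvitamin D3 at 3 nM final for 16 h. Values were normalized to the 50 nM agonist control and DMSO basal, with IC50 and efficacy from Hill equation fits.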

[7] = qHTS assay for small molecule agonists of retinoid X receptor alpha signaling (AID 588544; calls by dose curve;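 as to activation: 0% = DMSO basal wells and 100% = reference agonist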); conditions: HEK293T RXRa-UAS-bla, beta-lactamase reporter, 18 h; 530 nm emission
[8] = target: Retinoic acid receptor RXR-alpha (Homo sapiens) (UniProt P19793); assay: as above
Sequence of Retinoic acid receptor RXR-alpha (Homo sapiens) (P19793 whole entry, looked up): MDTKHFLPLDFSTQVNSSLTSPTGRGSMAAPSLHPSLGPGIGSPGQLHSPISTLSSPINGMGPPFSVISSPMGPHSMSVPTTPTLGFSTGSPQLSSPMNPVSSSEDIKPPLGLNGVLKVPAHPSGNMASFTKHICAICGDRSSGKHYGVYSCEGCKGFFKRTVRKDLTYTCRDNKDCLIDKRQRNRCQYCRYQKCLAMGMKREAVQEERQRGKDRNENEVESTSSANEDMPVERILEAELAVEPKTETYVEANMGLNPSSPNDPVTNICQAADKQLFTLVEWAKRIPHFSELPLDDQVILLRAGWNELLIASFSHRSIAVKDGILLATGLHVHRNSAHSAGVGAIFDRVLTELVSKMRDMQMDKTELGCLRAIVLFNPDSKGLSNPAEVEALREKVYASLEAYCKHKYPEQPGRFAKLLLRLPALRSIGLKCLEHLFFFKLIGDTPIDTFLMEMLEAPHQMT

[9] = target: Thyroid hormone receptor beta (Homo sapiens) (UniProt P10828); assay: qHTS assay for small molecule agonists of thyroid hormone receptor beta signaling (AID 588545; calls by dose curve)
Sequence of Thyroid hormone receptor beta (Homo sapiens) (P10828 whole entry, looked up): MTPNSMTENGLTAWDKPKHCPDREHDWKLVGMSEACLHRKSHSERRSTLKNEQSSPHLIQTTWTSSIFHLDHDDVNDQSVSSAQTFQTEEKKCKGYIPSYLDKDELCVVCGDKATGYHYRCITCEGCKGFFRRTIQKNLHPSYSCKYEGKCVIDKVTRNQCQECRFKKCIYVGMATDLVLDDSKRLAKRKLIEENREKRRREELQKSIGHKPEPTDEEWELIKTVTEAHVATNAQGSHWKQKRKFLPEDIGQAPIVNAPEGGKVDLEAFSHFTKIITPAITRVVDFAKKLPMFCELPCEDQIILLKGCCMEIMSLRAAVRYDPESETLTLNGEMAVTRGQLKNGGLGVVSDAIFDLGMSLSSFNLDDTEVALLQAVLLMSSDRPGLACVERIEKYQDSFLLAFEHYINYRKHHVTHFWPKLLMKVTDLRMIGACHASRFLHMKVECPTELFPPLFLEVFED
Procedure, shortened: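 In this cell-based screen, titrated compounds act on HEK 293 cells held in medium with 2% charcoal/dextran FBS, NEAA and pyruvate for 18 hrs at 37 C. Responses are expressed relative to T3 (10 nM) as 100% and basal DMSO as 0%.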

[10] = qHTS assay for small molecule antagonists of retinoid X receptor alpha signaling (AID 588546; active = well fitted inhibition curve with a large enough effect in the signal ratio, with a control signal flat, not every such curve was filed as active; the % refers to the signal ratio;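 also: cells stimulated with 9-cis-retinoic acid as agonist; % is scaled to controls: 0 for no effect and ±100 for the full control effect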); conditions: HEK293T RXRa-UAS-bla, beta-lactamase ratio, antagonist mode; measured here: W530 green channel, cytotoxicity proxy
Procedure, shortened: (§2)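 Beta-lactamase reporter inhibition, read as CCF4 fluorescence ratio (ex 405, em 460/530 nm) after 2 h at RT. HEK293T UAS-bla cells, 2500/well, were stimulated with 9-cis-RA at 500 or 100 nM final alongside test compound for 18 h at 37 C.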

[11] = target: Retinoic acid receptor RXR-alpha (Homo sapiens) (UniProt P19793); assay: as above; conditions: HEK293T RXRa-UAS-bla, beta-lactamase ratio, antagonist mode
Procedure, shortened: as §2

[12] = target: Thyroid hormone receptor beta (Homo sapiens) (UniProt P10828); assay: qHTS assay for small molecule antagonists of thyroid hormone receptor beta signaling (AID 588547; active = well fitted inhibition curve with a large enough effect in the signal ratio, with a control signal flat, not every such curve was filed as active; the % refers to the signal ratio;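 also: cells stimulated with 0.4 nM T3 agonist during compound exposure; series mostly up to about 77 µM; % is scaled to controls: 0 for no effect and ±100 for the full control effect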); conditions: TR-UAS-bla HEK293, beta-lactamase ratio, antagonist mode, 18 h
Procedure, shortened: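 Inhibition of T3-driven (0.4nM final) beta-lactamase reporter activity was measured over 0.59 nM to 92 uM compound after 18 h at 37 C. The cells were GripTite HEK293 TR-UAS-bla in charcoal/dextran-stripped serum, with CCF4 ratio read-out and IC50 from Hill fits.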

[13] = qHTS assay for small molecule agonists of the antioxidant response element (ARE) signaling pathway (AID 651741; active = well fitted activation curve with a large enough effect in the signal ratio; the % refers to the signal ratio; also: potency is read from the fitted curve at half-maximal effect; as to activation: % of control where 0% means no effect)
Procedure, shortened: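 Seeding 2,000 ARE-bla HepG2 cells per well preceded a 5 h incubation at 37 C/5% CO2 and a 16 h compound exposure at 37 C. Beta-lactamase reporter activity was then quantified by fluorescence after 2 h with LiveBLAzer B/G FRET substrate.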

[14] = qHTS assay for small molecule activators of the p53 signaling pathway (AID 651743; active = well fitted activation curve with a large enough effect in the signal ratio, not every such curve was filed as active; the % refers to the signal ratio; also: potency is read from the fitted curve at half-maximal effect; as to activation: series mostly up to about 92 µM; % of control where 0% means no effect); conditions: HCT-116 p53RE-bla, beta-lactamase FRET ratio, 16 h; activation: stronger effect = higher value
Procedure, shortened: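 Screen for p53 pathway agonists uses stably transfected p53RE-bla HCT-116 cells, 4,000 per well, treated 16 h at 37 C with compounds in DMSO.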

[15] = qHTS assay for small molecule activators of the nuclear factor-kappa B (NF-kB) signaling pathway (AID 651749; active = well fitted activation curve with a large enough effect in the signal ratio; the % refers to the signal ratio; also: series mostly up to about 77 µM; % of control where 0% means no effect); conditions: NF-kB-bla ME-180 cells, beta-lactamase FRET ratio, 16 h; activation: stronger effect = higher value
Procedure, shortened: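 Stably transfected ME-180 line; NF-kB response element upstream of beta-lactamase. Treatment: compound or DMSO, 16 hr. Detection: fluorescent FRET substrate.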

[16] = qHTS assay for small molecule agonists of the antioxidant response element (ARE) signaling pathway measured by Nrf2-dependant transcriptional activity (AID 720636; active = well fitted curve in the direction sought with a large enough effect in the repeat runs; an effect the other way counts as inactive or inconclusive;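 also: HepG2 cells with an ARE-driven luciferase reporter; % of control where 0% means no effect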)
Procedure, shortened: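 Nrf2-dependent transcription is measured in ARE-luc HepG2 cells: compound is applied for 16 hr at 37 C after a 6 hr attachment period, and luciferase activity is quantified by luminescence using ONE-Glo.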

[17] = qHTS assay for small molecule agonists of the antioxidant response element (ARE) signaling pathway measured by Nrf2-dependant transcriptional activity - cell viability counter screen (AID 720653; active = well fitted curve in the direction sought with a large enough effect in the repeat runs; an effect the other way counts as inactive or inconclusive; also: % is scaled to controls: 0 for no effect and ±100 for the full control effect); conditions: ARE-bla HepG2 viability, CellTiter-Glo ATP luminescence, 16 h; max response: stronger effect = lower value
Procedure, shortened: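 Cytotoxicity counter screen: intracellular ATP quantified by CellTiter-Glo luminescence in the same ARE-bla HepG2 plates, after 16 h compound exposure and a 2 h beta-lactamase substrate step.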

[18] = qHTS assay for cell viability of HEK293 cells (AID 743288); conditions: ATP luminescence (CellTiter-Glo), 18 h; max response: stronger effect = lower value; also: % is scaled to controls: 0 for no effect and ±100 for the full control effect; nearly all actives have a fitted effect of over 50% in size
Procedure, shortened: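 Environmental chemicals tested in qHTS format against parental HEK293 cells; 18 h treatment, 37 C; read-out ATP luminescence (CellTiter-Glo), 30 min RT development.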

[19] = qHTS assay for cell viability of the p53RE-bla HCT-116 cell line (AID 743292); also: nearly all actives have a fitted effect of over 55% in size; also: potency is read from the fitted curve at half-maximal effect
Procedure, shortened: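 ATP-based luminescence, 16 h compound exposure at 37 C, p53RE-bla HCT-116 cells at 4,000/well.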

[20] = target: Nuclear receptor subfamily 1 group I member 2 (Rattus norvegicus) (UniProt Q9R1A7); assay: qHTS assay for small molecule activators of the rat pregnane X receptor (rPXR) signaling pathway (AID 651751; call rule not given here; also: 0% is about no effect); conditions: rPXR reporter cells, luciferase (One-Glo), 24 h
Sequence of Nuclear receptor subfamily 1 group I member 2 (Rattus norvegicus) (Q9R1A7 whole entry, looked up): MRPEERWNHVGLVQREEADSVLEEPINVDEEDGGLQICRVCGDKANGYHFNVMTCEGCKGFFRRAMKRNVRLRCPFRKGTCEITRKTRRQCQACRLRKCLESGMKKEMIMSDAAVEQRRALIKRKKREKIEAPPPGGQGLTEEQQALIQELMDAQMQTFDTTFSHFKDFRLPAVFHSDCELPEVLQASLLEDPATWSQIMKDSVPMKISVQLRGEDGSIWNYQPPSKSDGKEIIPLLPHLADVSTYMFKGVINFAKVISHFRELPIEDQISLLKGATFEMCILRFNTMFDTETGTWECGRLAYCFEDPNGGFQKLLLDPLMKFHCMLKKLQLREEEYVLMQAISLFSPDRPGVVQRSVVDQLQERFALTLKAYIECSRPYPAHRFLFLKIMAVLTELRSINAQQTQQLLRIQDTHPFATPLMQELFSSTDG

[21] = qHTS assay for environmental chemicals that activate the Aryl hydrocarbon Receptor (AhR) signaling pathway (AID 651777); conditions: 1A2-DRE human hepatoma cells, luciferase, 24 h; activation: stronger effect = higher value; also: nearly all actives have a fitted effect of over 15% in size; also: potency is read from the fitted curve at half-maximal effect; as to activation: % of control where 0% means no effect
Procedure, shortened: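 Reporter gene assay: hepatoma cells with DRE/CYP1A2-luciferase, 24 hr compound incubation at 37 C, 5% CO2, luminescence after One-Glo (30 min, RT).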

[22] = qHTS assay for small molecule activators of the human pregnane X receptor (PXR) signaling pathway (AID 720659; call rule not given here; also: 0% is about no effect)
[23] = target: Peroxisome proliferator-activated receptor gamma (Homo sapiens) (UniProt P37231); assay: qHTS assay for small molecule agonists of peroxisome proliferator-activated receptor gamma signaling (AID 588536; active = well fitted curve in the direction sought with a large enough effect in the signal ratio, with a control signal flat, not every such curve was filed as active; the % refers to the signal ratio;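 also: 0% = DMSO basal wells and 100% = rosiglitazone at 2 µM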)
Sequence of Peroxisome proliferator-activated receptor gamma (Homo sapiens) (P37231 whole entry, looked up): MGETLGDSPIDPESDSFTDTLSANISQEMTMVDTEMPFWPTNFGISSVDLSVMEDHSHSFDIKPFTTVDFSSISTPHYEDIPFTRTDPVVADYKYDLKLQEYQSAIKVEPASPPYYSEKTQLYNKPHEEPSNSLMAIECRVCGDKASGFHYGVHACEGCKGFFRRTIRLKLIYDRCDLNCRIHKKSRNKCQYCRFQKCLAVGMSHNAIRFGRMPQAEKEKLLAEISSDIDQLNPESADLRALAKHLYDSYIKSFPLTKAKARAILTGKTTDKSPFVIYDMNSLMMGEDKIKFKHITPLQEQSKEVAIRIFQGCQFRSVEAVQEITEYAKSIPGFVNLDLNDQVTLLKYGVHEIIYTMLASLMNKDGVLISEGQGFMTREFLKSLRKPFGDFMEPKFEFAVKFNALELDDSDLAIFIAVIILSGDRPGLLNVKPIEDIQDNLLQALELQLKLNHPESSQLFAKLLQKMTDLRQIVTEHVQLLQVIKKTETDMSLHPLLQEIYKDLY
Procedure, shortened: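 Test agents, titrated, stimulated HEK293 UAS-bla cells overnight (16 h, 37 C). Substrate CCF4 was then added for two hours at room temperature before fluorescence reading.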

[24] = target: Peroxisome proliferator-activated receptor gamma (Homo sapiens) (UniProt P37231); assay: qHTS assay for small molecule antagonists of peroxisome proliferator-activated receptor gamma signaling (AID 588537; active = well fitted inhibition curve with a large enough effect in the signal ratio, with a control signal flat, not every such curve was filed as active; the % refers to the signal ratio;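 also: reporter cells co-stimulated with 50 nM rosiglitazone agonist during compound treatment; % of control where 0% means no effect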)
Procedure, shortened: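 Inhibitors of agonist-stimulated UAS-bla reporter activity were sought in HEK293 cells; rosiglitazone (50 nM) defined full signal and DMSO baseline. Curves fitted to Hill model gave IC50 and efficacy.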

NC(=O)c1ccc(N=C2C(=O)Nc3ccc([N+](=O)[O-])cc32)cc1
active: Potency [1] 1.41 µM

CCCCN1C(=O)C(=Nc2cccc3cnccc23)c2ccccc21
inactive: Potency [1]

CCOc1ccc(Cl)cc1/C=C1/C(=O)ON=C1C
active: Potency [1] 7.94 µM

N#CSCSc1nc2ccccc2s1
inactive: outcome [2] | max response [3] -9.14%

CCNc1nc(N)nc(Cl)n1
-17.5% and -16.5%: max response [10]
34.2%: max response [4]
-5.45% and -6.57%: max response [7]
inactive: Potency [5] | Potency [6] | outcome [2] | Potency [8] | Potency [9] | max response [11] 7.29% and -4.52% | activity change % (negative = inhibition) [12] -8.97% | Potency [13] | activation [14] -2.48% and -1.49% | activation [15] -0.704% and -0.787% | max response [3] -2.09% and -1.78% | Potency [16] | max response [17] -7.89% and -3.73% | max response [18] -4.19% and 3.18% | Potency [19] | max response [20] -3.95% and -0.52%

CCOC(=O)/C(C#N)=C1/C(=O)N(Cc2ccccc2)c2ccccc21
inactive: Potency [1]

Cn1c(/C(C#N)=C/c2ccc(C(F)(F)F)cc2)nc2ccccc21
active: Potency [1] 14.1 µM

CCOC(=O)c1ccc(S(=O)(=O)Nc2cc(S(=O)(=O)N3CCOCC3)ccc2O)cc1
inactive: Potency [1]

O=C(Nc1ccccc1)c1cc(Cl)ccc1O
active: Potency [13] 5.45 µM | Potency [14] 10 µM | Potency [21] 15.8 µM | Potency [19] 35.5 µM
inactive: Potency [6] | outcome [2] | Potency [9] | activation [15] 4.05% | max response [3] 0.537% | outcome [22]

COc1ccc(C(=O)c2coc3c2C(=O)C(=O)c2ccccc2-3)cc1
active: Potency [1] 5.62 µM

CCCCCCC(C)OC(=O)COc1nc(F)c(Cl)c(N)c1Cl (stereo unspecified)
inactive: outcome [2] | activation [14] -6.58% | activation [15] 3.49% | max response [3] 25.7% | Potency [16] | max response [17] 17% | max response [18] -29.6%

O=c1oc(=O)c2cc3c(=O)oc(=O)c3cc12
11%: max response [4]
-7.31%: max response [7]
inactive: Potency [5] | outcome [23] | Potency [6] | outcome [2] | Potency [8] | Potency [9] | max response [11] -12.6% | activity change % (negative = inhibition) [12] -2.54% | Potency [13] | activation [15] -1.97% | activation [21] 0.0535% | max response [3] -1.48% | Potency [16] | max response [17] -10.8% | max response [18] -11.4% | Potency [19] | max response [20] -1.16% | outcome [22]
2.24%: max response [10]

CCOC(=O)/C(=C\c1cccc(O)c1)c1nc2sc(C)c(C)c2c(=O)[nH]1
inactive: Potency [1]

CC(C)(C)c1cc(=O)n(-c2ccccc2)[nH]1
active: Potency [1] 12.6 µM

Oc1ccc(C(=S)N2CCN(c3cccc(Cl)c3)CC2)cc1
inactive: Potency [1]

Nc1nc(-c2cccc(F)c2)cs1
inactive: Potency [1]

CC(=O)N(C(C)=O)N1C(=O)C2C3c4ccccc4C(c4ccccc43)C2C1=O (stereo unspecified)
inactive: Potency [1]

CCN(CC)S(=O)(=O)c1ccc(O)c(NS(=O)(=O)c2ccccc2F)c1
inactive: Potency [1]

CC(C)(C)C1C/C(=C/c2ccccn2)C(=O)/C(=C/c2ccccn2)C1 (stereo unspecified)
active: Potency [1] 3.16 µM

CCOCCOCCOCCO
0.354%: max response [10]
inactive: outcome [23] | Potency [24] | Potency [6] | outcome [2] | Potency [8] | Potency [9] | max response [11] -20% | activity change % (negative = inhibition) [12] 8.91% | Potency [13] | activation [14] -1.32% | activation [15] -1.33% | activation [21] -0.451% | max response [3] -1.08% | Potency [16] | max response [17] 19.8% | max response [18] -2.83% | Potency [19] | max response [20] 10.6% | outcome [22]
-7.49%: max response [7]

O=c1[nH]c(/C=C/c2ccccc2)c([N+](=O)[O-])c(=O)[nH]1
inactive: Potency [1]

CS(=O)(=O)c1ccc(S(=O)CC(=O)Oc2ccc(Cl)cc2)c([N+](=O)[O-])c1 (stereo unspecified)
active: Potency [1] 2.51 µM

CCN(Cc1c(F)cccc1Cl)c1c([N+](=O)[O-])cc(C(F)(F)F)cc1[N+](=O)[O-]
-79%: max response [4]
inactive: Potency [5] | Potency [24] | Potency [6] | outcome [2] | activity change % (negative = inhibition) [12] -17.5% | activation [15] -3.71% | activation [21] 0.127% | max response [3] -0.89% | Potency [16] | max response [17] -3.47% | Potency [19]

S=C([S-])NCCNC(=S)[S-].S=C([S-])NCCNC(=S)[S-].[Mn+2].[Zn+2]
inactive: outcome [23] | outcome [2] | Potency [9] | activation [21] 0.587% | max response [3] -4.1% | max response [17] 17.6% | max response [18] 2.96% | max response [20] -11.1%

Source: PubChem BioAssay (NCATS)
